This passage reports binding signal results from publication PMC7862700, “An all-to-all approach to the identification of sequence-specific readers for epigenetic DNA modifications on cytosine”.

Assay in all cases: DAPPL (digital affinity profiling via proximity ligation, sequencing); 10 mM Tris-HCl pH 7.5, 50 mM NaCl, 1 mM DTT, 4% glycerol, room temperature, 30 min; GST-TFs on glutathione beads, 16-mer random dsDNA library, 0.1% formaldehyde crosslink after washing; high values mean tight binding
One assay deals with T1, FEV (Homo sapiens, UniProt Q99581 1-238).
T1 sequence: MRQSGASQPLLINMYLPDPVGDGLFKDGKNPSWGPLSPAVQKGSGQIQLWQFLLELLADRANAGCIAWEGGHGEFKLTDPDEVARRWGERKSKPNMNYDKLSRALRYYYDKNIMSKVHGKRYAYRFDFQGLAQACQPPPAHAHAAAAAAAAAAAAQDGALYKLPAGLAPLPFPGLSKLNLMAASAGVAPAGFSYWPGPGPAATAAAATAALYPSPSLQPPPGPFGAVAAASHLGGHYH
The conditions noted are these: protein: recombinant; tags: N-terminal GST; dsDNA, one strand shown. A digest of the protocol: (§1)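 Human transcription factors carrying a GST fusion were produced in yeast, bound to glutathione beads, tagged with DNA barcodes and pooled together with a tag-only sample. Each pool was held with 200 nmole of a random double-stranded 16-mer DNA library in Tris/NaCl/DTT/glycerol buffer for 30 min at room temperature, then washed, crosslinked in 0.1% formaldehyde, proximity-ligated with BsaI/T4 ligase (1 h, 37 °C), PCR-amplified and sequenced on an Illumina NextSeq500. Binding signal is the read frequency of each hexamer for a given factor divided by its frequency in the tag-only sample.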

In a further assay the target is ETV5 (Homo sapiens, UniProt P41161 1-510). The conditions noted are these: protein: recombinant; tags: N-terminal GST; dsDNA, one strand shown. A digest of the protocol: as §1
ETV5, sequence (P41161 whole entry): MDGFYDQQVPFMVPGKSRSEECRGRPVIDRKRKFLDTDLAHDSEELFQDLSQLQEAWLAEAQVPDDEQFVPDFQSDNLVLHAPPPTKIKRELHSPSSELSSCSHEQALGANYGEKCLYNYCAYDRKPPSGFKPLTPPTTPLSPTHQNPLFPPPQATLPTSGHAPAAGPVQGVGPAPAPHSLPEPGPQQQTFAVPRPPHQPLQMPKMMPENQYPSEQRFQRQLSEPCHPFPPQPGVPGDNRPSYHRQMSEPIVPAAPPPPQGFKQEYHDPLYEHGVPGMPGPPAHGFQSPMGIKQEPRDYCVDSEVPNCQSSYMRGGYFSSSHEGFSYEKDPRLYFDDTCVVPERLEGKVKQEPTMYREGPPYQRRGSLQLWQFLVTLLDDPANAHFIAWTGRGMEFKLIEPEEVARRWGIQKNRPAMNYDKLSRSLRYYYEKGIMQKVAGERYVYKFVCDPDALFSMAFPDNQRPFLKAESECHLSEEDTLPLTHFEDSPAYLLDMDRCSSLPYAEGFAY
The next assay has as its target HSF1 (Homo sapiens, UniProt Q00613 1-529). Particulars: protein: recombinant; tags: N-terminal GST; chain copies: 3; dsDNA, one strand shown. A digest of the protocol: as §1
A further assay deals with T2, SPIC (Homo sapiens, UniProt Q8N5J4 1-248).
T2 sequence: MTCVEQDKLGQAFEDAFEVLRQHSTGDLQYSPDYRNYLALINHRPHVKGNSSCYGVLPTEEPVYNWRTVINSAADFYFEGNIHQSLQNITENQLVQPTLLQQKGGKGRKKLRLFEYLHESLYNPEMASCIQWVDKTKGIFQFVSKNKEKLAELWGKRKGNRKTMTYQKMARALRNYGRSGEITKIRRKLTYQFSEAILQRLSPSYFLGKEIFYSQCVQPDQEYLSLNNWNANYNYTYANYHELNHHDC
The conditions noted are these: protein: recombinant; tags: N-terminal GST; dsDNA, one strand shown. A digest of the protocol: as §1

Another assay deals with ELF4 (Homo sapiens, UniProt Q99607 1-663). Particulars: protein: recombinant; tags: N-terminal GST; dsDNA, one strand shown. A digest of the protocol: as §1
ELF4, sequence (Q99607 whole entry): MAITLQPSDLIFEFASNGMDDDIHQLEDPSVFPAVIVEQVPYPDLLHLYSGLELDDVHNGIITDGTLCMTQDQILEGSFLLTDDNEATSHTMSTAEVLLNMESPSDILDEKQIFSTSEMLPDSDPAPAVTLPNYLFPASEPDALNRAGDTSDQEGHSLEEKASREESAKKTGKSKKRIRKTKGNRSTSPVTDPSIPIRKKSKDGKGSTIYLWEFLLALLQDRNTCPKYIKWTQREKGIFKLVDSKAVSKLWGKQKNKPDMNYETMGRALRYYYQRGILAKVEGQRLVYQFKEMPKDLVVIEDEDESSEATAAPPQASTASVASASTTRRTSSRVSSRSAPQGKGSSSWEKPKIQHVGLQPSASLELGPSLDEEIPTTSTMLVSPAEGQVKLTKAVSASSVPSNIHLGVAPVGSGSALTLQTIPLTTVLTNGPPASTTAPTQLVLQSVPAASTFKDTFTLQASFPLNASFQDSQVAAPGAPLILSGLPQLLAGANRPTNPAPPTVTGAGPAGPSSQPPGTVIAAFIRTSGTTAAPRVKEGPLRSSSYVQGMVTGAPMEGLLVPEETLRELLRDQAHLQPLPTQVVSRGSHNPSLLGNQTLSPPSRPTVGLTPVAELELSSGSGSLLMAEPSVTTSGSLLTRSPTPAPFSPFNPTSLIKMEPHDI
For a further assay, the target named is T3, ELK4 (Homo sapiens, UniProt P28324-2 1-405).
T3 sequence: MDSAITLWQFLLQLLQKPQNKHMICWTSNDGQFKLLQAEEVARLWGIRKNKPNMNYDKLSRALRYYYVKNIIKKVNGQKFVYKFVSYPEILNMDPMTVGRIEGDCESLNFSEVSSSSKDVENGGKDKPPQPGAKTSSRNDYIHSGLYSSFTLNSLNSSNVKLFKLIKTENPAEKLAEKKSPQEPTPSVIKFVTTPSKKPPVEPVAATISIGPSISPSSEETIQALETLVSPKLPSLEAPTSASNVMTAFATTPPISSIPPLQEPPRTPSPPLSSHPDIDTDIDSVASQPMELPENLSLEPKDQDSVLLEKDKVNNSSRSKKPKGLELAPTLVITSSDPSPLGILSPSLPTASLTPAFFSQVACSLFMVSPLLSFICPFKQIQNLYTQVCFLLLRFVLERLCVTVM
The conditions noted are these: protein: recombinant; tags: N-terminal GST; dsDNA, one strand shown. A digest of the protocol: as §1

For a further assay, the target named is T4, ETV2 (Homo sapiens, UniProt O00321 1-342).
T4 sequence: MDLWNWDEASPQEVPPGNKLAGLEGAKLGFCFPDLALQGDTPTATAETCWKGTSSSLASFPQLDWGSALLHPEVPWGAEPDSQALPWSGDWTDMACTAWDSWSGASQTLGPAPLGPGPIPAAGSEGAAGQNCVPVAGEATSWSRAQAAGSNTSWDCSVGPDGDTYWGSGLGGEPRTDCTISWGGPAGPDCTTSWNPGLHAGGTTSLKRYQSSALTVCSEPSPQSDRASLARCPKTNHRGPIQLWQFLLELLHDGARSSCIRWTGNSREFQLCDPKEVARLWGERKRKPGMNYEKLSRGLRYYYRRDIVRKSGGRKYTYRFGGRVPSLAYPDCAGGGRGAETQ
Particulars: protein: recombinant; tags: N-terminal GST; dsDNA, one strand shown. A digest of the protocol:
as §1

Another assay deals with T5, ELF3 (Homo sapiens, UniProt P78545 1-371).
T5 sequence: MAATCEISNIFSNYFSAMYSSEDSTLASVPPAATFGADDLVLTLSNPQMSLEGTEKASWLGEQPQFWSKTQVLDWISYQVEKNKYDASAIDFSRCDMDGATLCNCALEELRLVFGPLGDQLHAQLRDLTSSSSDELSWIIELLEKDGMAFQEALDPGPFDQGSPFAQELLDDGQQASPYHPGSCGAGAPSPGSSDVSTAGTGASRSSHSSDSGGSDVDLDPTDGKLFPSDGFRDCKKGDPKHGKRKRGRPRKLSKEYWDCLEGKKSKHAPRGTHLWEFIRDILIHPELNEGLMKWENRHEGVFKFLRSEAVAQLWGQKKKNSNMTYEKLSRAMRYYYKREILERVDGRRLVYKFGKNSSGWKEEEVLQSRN
The conditions noted are these: protein: recombinant; tags: N-terminal GST; dsDNA, one strand shown. A digest of the protocol: as §1

The next assay addresses CRX (Homo sapiens, UniProt O43186 1-299). Particulars: protein: recombinant; tags: N-terminal GST; dsDNA, one strand shown. A digest of the protocol:
as §1

The target in a further assay is ETV1 (Homo sapiens, UniProt P50549 1-477). The conditions noted are these: protein: recombinant; tags: N-terminal GST; dsDNA, one strand shown. A digest of the protocol:
as §1

The target in another assay is T6, ERF (Homo sapiens, UniProt P50548 1-548).
T6 sequence: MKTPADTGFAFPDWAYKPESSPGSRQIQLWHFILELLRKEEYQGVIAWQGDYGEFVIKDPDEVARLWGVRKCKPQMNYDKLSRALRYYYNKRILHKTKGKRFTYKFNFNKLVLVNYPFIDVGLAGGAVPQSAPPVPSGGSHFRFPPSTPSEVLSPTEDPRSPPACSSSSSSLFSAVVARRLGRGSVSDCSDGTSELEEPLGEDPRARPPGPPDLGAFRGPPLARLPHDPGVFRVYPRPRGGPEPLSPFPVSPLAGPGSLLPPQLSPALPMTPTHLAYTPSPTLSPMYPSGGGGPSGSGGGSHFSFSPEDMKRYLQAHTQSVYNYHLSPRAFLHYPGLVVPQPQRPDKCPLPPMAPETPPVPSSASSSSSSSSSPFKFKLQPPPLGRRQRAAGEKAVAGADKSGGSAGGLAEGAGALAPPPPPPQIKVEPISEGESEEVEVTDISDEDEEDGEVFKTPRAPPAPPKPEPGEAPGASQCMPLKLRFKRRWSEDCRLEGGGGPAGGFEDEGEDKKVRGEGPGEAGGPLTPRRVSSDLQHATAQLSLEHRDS
The conditions noted are these: protein: recombinant; tags: N-terminal GST; dsDNA, one strand shown. A digest of the protocol:
as §1

The next assay addresses T7, ETV3L (Homo sapiens, UniProt Q6ZN32 1-361).
T7 sequence: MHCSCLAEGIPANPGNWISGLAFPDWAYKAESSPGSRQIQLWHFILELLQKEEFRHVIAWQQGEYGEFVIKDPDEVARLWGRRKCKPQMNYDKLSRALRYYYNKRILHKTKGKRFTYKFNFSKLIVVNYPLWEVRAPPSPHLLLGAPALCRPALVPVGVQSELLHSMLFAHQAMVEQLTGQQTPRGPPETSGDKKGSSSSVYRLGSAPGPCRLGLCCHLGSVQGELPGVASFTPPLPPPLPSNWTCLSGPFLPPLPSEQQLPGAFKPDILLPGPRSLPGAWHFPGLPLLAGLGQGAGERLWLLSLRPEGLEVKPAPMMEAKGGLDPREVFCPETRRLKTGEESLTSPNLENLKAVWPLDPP
Particulars: protein: recombinant; tags: N-terminal GST; dsDNA, one strand shown. A digest of the protocol: as §1

The next assay addresses T8, ETS2 (Homo sapiens, UniProt P15036 1-469).
T8 sequence: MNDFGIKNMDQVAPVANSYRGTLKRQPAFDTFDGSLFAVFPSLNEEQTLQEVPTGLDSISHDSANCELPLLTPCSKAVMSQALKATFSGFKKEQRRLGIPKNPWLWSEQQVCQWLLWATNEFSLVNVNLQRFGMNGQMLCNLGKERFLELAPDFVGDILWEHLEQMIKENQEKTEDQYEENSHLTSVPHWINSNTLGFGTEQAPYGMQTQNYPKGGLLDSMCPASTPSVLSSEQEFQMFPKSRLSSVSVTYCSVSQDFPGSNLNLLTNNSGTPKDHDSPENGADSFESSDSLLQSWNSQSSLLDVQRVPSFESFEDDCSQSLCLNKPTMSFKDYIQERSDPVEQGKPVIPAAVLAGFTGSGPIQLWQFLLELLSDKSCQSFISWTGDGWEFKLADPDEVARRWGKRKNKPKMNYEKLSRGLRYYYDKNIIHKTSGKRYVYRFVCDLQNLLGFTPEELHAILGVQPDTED
The conditions noted are these: protein: recombinant; tags: N-terminal GST; dsDNA, one strand shown. A digest of the protocol:
as §1

The next assay concerns the target T9, SPDEF (Homo sapiens, UniProt O95238 1-335).
T9 sequence: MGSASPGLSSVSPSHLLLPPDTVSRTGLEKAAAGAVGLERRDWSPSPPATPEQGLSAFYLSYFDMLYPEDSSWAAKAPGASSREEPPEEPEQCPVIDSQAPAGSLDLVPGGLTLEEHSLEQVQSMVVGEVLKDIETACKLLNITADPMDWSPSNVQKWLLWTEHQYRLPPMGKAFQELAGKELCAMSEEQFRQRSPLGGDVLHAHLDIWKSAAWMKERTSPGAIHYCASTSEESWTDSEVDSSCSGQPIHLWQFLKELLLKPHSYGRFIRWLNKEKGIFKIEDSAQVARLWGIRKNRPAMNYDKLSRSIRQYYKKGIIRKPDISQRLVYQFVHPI
The conditions noted are these: protein: recombinant; tags: N-terminal GST; dsDNA, one strand shown. A digest of the protocol:
as §1

The next assay has as its target T10, ETV7 (Homo sapiens, UniProt Q9Y603 1-341).
T10 sequence: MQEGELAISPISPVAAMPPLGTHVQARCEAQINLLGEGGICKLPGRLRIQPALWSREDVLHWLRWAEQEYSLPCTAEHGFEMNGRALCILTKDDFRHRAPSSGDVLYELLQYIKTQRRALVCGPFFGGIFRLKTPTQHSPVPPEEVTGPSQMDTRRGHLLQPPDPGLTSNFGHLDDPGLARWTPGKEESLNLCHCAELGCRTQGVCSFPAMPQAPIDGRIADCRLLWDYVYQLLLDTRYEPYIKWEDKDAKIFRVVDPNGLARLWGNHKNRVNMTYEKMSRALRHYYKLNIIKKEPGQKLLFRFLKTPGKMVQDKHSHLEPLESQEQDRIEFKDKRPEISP
The conditions noted are these: protein: recombinant; tags: N-terminal GST; dsDNA, one strand shown. A digest of the protocol: as §1

The target of a further assay is T11, ELF5 (Homo sapiens, UniProt Q9UKW6-2 1-255).
T11 sequence: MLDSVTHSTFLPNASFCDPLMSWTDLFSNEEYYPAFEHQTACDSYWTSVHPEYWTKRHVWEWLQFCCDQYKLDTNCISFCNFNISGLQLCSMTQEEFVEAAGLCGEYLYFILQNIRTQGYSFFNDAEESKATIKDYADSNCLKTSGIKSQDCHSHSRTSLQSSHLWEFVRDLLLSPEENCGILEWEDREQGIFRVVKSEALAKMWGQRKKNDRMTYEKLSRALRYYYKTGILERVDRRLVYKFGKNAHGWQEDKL
Particulars: protein: recombinant; tags: N-terminal GST; dsDNA, one strand shown. A digest of the protocol: as §1

The next assay concerns the target T12, ETV3 (Homo sapiens, UniProt P41162-2 1-143).
T12 sequence: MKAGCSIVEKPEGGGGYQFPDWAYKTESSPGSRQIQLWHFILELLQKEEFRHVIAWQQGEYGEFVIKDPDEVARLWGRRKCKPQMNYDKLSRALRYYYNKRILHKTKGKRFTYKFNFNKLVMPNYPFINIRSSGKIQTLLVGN
Particulars: protein: recombinant; tags: N-terminal GST; dsDNA, one strand shown. A digest of the protocol: as §1

Another assay addresses ETV6 (Homo sapiens, UniProt P41212 1-452). The conditions noted are these: protein: recombinant; tags: N-terminal GST; dsDNA, one strand shown. A digest of the protocol:
as §1

ETV6, sequence (P41212 whole entry): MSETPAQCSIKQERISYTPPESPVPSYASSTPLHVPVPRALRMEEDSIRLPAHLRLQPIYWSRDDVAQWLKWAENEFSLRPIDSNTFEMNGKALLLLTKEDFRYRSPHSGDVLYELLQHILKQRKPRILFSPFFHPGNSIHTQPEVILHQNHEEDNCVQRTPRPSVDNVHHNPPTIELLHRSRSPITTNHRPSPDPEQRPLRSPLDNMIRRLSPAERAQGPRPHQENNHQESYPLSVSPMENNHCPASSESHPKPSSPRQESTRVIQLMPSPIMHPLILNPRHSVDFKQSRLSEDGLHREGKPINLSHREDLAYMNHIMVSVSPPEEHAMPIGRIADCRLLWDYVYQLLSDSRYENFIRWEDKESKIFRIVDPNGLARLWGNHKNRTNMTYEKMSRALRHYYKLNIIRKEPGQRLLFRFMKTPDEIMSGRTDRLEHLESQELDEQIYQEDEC
CRX, sequence (O43186 whole entry): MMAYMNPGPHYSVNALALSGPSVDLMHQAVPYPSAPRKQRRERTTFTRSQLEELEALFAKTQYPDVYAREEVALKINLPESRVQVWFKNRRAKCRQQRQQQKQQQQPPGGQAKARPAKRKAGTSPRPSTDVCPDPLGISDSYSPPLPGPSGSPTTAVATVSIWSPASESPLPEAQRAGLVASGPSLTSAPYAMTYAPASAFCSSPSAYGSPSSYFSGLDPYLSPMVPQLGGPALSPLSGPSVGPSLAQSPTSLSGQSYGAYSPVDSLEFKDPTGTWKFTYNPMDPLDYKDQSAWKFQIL
HSF1, sequence (Q00613 whole entry): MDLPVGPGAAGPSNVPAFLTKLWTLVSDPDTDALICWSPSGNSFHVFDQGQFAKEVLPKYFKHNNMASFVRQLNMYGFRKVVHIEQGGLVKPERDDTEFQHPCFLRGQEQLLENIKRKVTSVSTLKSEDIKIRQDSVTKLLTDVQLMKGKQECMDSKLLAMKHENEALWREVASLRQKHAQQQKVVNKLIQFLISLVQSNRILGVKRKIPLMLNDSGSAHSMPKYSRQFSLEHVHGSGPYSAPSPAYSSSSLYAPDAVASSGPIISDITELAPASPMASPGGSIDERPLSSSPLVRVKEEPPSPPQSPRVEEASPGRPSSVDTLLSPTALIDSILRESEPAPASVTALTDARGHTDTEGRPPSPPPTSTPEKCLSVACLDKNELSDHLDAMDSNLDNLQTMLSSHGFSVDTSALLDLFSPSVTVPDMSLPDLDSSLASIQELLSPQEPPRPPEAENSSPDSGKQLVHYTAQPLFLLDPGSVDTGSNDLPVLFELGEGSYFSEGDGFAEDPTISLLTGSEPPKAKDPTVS
ETV1, sequence (P50549 whole entry): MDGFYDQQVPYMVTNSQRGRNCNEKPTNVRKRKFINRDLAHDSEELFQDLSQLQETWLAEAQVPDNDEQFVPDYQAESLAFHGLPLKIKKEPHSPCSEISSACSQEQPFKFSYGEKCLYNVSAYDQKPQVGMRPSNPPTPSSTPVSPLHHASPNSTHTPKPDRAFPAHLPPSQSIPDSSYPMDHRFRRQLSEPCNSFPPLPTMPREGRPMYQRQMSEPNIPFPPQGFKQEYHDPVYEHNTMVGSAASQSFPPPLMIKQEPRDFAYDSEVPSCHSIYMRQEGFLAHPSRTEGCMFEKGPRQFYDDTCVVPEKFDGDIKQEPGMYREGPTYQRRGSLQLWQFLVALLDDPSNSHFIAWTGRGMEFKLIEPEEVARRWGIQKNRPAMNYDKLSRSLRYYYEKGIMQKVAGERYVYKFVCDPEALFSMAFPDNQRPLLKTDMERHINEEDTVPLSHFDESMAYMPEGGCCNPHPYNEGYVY

For GTTCTG, the binding signal is 1.03 fold enrichment (6-mer frequency, TF over GST control) in the assay with FEV; 1.08 fold enrichment (6-mer frequency, TF over GST control) with ETV5; 1.84 fold enrichment (6-mer frequency, TF over GST control) with HSF1; 1.1 fold enrichment (6-mer frequency, TF over GST control) with SPIC; 1.14 fold enrichment (6-mer frequency, TF over GST control) with ELF4; 1.3 fold enrichment (6-mer frequency, TF over GST control) in the assay with ELK4. For the same sequence, the binding signal in the assay with ETV2 was 1.09 fold enrichment (6-mer frequency, TF over GST control); with ELF3 it was 1.12 fold enrichment (6-mer frequency, TF over GST control); with CRX it was 1.01 fold enrichment (6-mer frequency, TF over GST control); in the assay with ETV1 it was 1.1 fold enrichment (6-mer frequency, TF over GST control); in the assay with ERF, 1.12 fold enrichment (6-mer frequency, TF over GST control); in the assay with ETV3L it was 1.23 fold enrichment (6-mer frequency, TF over GST control). For the same sequence, the binding signal with ETS2 was 1.05 fold enrichment (6-mer frequency, TF over GST control); in the assay with SPDEF it was 1 fold enrichment (6-mer frequency, TF over GST control); in the assay with ETV7 it was 1.07 fold enrichment (6-mer frequency, TF over GST control); with ELF5, 1.1 fold enrichment (6-mer frequency, TF over GST control); in the assay with ETV3 it was 1.13 fold enrichment (6-mer frequency, TF over GST control); in the assay with ETV6, 1.1 fold enrichment (6-mer frequency, TF over GST control).
